Assay outcomes (PubChem BioAssay)
Compounds with a hit are over-represented: about 6.8% of the library has one in this group of screens.
USP7 inh: human USP7 deubiquitinase inhibition | 47,000 tested, 0.3% active | Q93009 | inhibition, % at 20 µM | purified USP7, Ub-rhodamine cleavage fluorescence
USP8 block: human USP8 deubiquitinase inhibition. P40818. purified USP8, Ub-rhodamine cleavage fluorescence, 30 min. inhibition, % at 20 µM. 47,000 tested, 4.2% active. AID 1645853
UCHL1 block: human UCHL1 deubiquitinase inhibition; P09936; purified UCHL1, Ub-rhodamine cleavage fluorescence; inhibition, % at 20 µM; 47,000 tested, 0.2% active
USP28 block: human USP28 deubiquitinase inhibition; purified USP28, Ub-rhodamine cleavage fluorescence, 30 min; inhibition, % at 25 µM; 47,000 tested, 3% active; Q96RU2
OTUD3 inh: inhibitors of human OTUD3 deubiquitinase. Q5T2D3. purified OTUD3, Ub-rhodamine fluorescence, 2 h. inhibition, % at 25 µM. 47,000 tested, 0.7% active
USP10 block: human USP10 deubiquitinase inhibition; Q14694; AID 1645856; inhibition, % at 20 µM; purified USP10, Ub-rhodamine fluorescence, 60 min; 47,000 tested, 1.1% active
Target sequence (Q14694 whole entry, looked up): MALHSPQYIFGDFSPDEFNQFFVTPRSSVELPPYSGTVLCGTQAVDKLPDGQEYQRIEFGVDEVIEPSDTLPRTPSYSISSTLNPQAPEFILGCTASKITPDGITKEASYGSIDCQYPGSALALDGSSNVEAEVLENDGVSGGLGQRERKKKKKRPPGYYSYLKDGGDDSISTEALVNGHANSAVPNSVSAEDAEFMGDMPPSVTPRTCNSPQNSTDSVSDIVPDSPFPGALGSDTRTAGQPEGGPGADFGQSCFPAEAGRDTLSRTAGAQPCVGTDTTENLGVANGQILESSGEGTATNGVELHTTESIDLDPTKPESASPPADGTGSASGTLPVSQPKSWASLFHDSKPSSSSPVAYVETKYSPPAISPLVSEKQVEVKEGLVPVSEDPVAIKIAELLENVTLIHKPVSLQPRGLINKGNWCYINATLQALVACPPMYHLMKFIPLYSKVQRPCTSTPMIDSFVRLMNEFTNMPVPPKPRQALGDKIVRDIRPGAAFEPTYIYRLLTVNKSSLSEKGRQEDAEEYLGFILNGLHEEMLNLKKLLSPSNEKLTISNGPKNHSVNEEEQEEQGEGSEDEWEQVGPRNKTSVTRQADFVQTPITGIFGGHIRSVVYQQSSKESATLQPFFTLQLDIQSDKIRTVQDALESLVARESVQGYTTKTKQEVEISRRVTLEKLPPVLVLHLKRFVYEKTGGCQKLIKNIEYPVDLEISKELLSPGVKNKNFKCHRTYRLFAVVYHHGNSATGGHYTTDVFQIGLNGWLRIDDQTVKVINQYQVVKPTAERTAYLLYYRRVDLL
* = called active by the depositor. No stated cut-off is given here; in the data, active means inhibition above about 30%; inactive means the rest.

SMILES | USP7 inh | USP8 block | UCHL1 block | USP28 block | OTUD3 inh | USP10 block
O=C(CCc1nnc2ccc(N3CCCCC3)nn12)NCc1ccc2c(c1)OCO2 | -1.3 | 0.2 | -3.3 | -8.6 | -7.8 | -2.9
CC(C)n1ncc2c(C(=O)NCCc3ccc(F)cc3)cc(C3CC3)nc21 | -3.2 | -1.8 | 2.9 | 41.5* | -5.6 | -1.1
Fc1ccc(CNCc2nc(NCc3ccc(F)cc3)c3c4c(sc3n2)CCCC4)cc1 | 4.5 | -96.9 | 1.8 | 2.7 | 13.9 | 3.9
COc1ccc(CCn2c(-c3ccccc3)nc3c(c(=O)c4ccccc4n3C)c2=O)cc1 | 4.1 | 9.9 | 0.0 | -16.3 | -6.4 | 0.3
COc1cccc(C2c3[nH]c4ccccc4c3C[C@@H]3C(=O)N(CC(O)c4ccccc4)CC(=O)N23)c1 (some centres undefined) | 9.6 | 31.5* | 7.5 | 39.9* | -20.9 | 21.6
O=C(Cc1csc(-c2ccccc2)n1)Nc1ccc2c(c1)OCO2 | 0.6 | 29.8 | -1.5 | 3.0 | -5.8 | -0.1
O=C(c1noc2c1CCc1sccc1-2)N(CCc1ccncc1)CC1CCCO1 (centres undefined) | -6.0 | -2.8 | -0.8 | 5.3 | 1.5 | 0.0
COc1cccc(CN(C)c2nc3ccccc3nc2NS(=O)(=O)c2ccccc2C)c1OC | -12.2 | -190.0 | -13.1 | -226.1 | -177.0 | -6.8
O=c1[nH]c2c(cc1CNc1ccc(Oc3ccccc3)cc1)c(-c1ccc(F)cc1)nn2-c1ccccc1 | 50.0* | 77.2* | 40.5* | -30.7 | -11.3 | 62.7*
Cc1c(NC(=O)CC(=O)Nc2ccc3nc4n(c(=O)c3c2)CCCCC4)cccc1[N+](=O)[O-] | 0.0 | -8.4 | -4.5 | -26.0 | -31.1 | 12.5
O=C(O)Cc1ccccc1C(=O)Nc1ccc2c(c1)CCC2 | -2.4 | 0.1 | -3.2 | -3.7 | -2.8 | -1.5
O=C(CCCn1c(=O)c2sccc2n(Cc2ccc(F)cc2)c1=O)NCc1ccco1 | -25.4 | 33.0* | 1.3 | 5.9 | 9.1 | 1.5
Cc1cc(C(=O)CN2CCN(Cc3ccc4c(c3)CCO4)CC2)c(C)n1C1CC1 | -3.5 | -37.9 | -5.7 | -9.8 | -5.9 | -4.6
COc1nc2c(c(-c3ccco3)c1C#N)Cc1cc(NC(C)=O)ccc1-2 | -51.9 | 65.8* | -1.1 | -1.4 | -1.5 | -2.2
CCOC(=O)c1c2ccc(OCC(=O)NCc3ccco3)cc2n2ccccc12 | -71.1 | 63.1* | -37.4 | -29.4 | -23.7 | -6.0
O=C(NC1CCc2nc(C(F)(F)F)cn2C1)C1CC1 (centres undefined) | -2.7 | -0.6 | -4.5 | -3.1 | -0.5 | 0.0
Cc1nn(Cc2ccccc2Cl)c(C)c1C(C1C(=O)CC(C)(C)CC1=O)C1C(=O)CC(C)(C)CC1=O | -4.7 | -5.0 | -0.3 | -6.1 | -8.0 | 4.9
O=C(Cn1c(=O)n(CCCC(=O)N2CC=C(c3ccccc3)CC2)c(=O)c2ccccc21)NCCC1=CCCCC1 | 0.0 | 6.0 | 3.1 | -2.1 | 37.4* | 12.2
COc1ccc(-c2ccc(CC3CN(C(=O)c4cccc(OC)c4)CCNC3=O)cc2)cc1 (centres undefined) | 2.4 | 16.9 | 2.8 | 5.3 | 6.7 | -0.8
Cc1cc(NC(=O)Cn2c(=O)n(CCCCCC(=O)NCc3ccc4c(c3)OCO4)c(=O)c3sccc32)n[nH]1 | 5.1 | 4.8 | -0.4 | -3.9 | 0.0 | 5.9
Cc1nc2c(c(=O)[nH]1)CN(C(=O)C(C)c1ccccc1)CC2 (centres undefined) | 1.8 | -7.9 | -2.2 | -2.0 | -3.2 | -1.0
O=C(Nc1ccc2cn[nH]c2c1)c1cc(-c2ccco2)on1 | -19.1 | 40.9* | 10.8 | -38.2 | -16.8 | -0.8
O=C(Nc1ccccc1Cl)c1ccn(COc2ccccc2F)n1 | 9.3 | 34.5* | 1.4 | 29.0 | 20.5 | 4.9
O=C(NCc1ccc2c(c1)OCO2)c1nn(C23CC4CC(CC(C4)C2)C3)cc1[N+](=O)[O-] | 11.9 | -30.0 | 6.2 | 25.4 | 32.6* | 9.6
FC(F)(F)c1cnc(/C=C/Nc2cccc(Oc3ncc(C(F)(F)F)cc3Cl)c2)c(Cl)c1 | 0.4 | 74.5* | -3.4 | -23.7 | -13.8 | -6.0
SMILES | USP7 inh | USP8 block | UCHL1 block | USP28 block | OTUD3 inh | USP10 block
CCN(CC)S(=O)(=O)c1cccc(NC(=O)c2ccc(OC(F)(F)F)cc2)c1 | 13.1 | 17.5 | 8.0 | 30.2* | 7.0 | 11.6
CCCc1cc(=O)oc2c3c(cc(OCC(=O)O)c12)OC(C)(C)CC3 | 2.5 | 23.6 | 1.2 | 6.9 | 22.6 | 4.3
CC(=O)N1CCN(C(=O)CN2CCC3(CCC2=O)NC(=O)c2ccccc2O3)CC1 (centres undefined) | 5.4 | 6.6 | 1.6 | 2.1 | 10.4 | 0.7
C1CNCC(CCc2nc(N3CCCC3)nc3c2CNCC3)C1 (centres undefined) | 8.7 | -46.5 | 0.4 | 31.0* | 11.8 | -2.9
O=C(COc1cccc(N2CCCC2=O)c1)NCc1ccc2c(c1)OCO2 | 12.1 | 7.2 | 2.4 | 6.6 | 1.6 | 7.2
O=C(Oc1ccccc1)C1CCN(S(=O)(=O)c2ccc3c(c2)OCCCO3)CC1 | 4.8 | 16.0 | 4.4 | 14.2 | 18.9 | 2.9
CC(=O)NS(=O)(=O)c1ccc(NC(=O)/C=C/c2cn(-c3ccccc3)nc2-c2ccccc2)cc1 | 41.0* | 65.4* | 12.0 | 24.6 | 8.8 | 62.6*
Cc1cc(C)n(-c2ccc(C(=O)Nc3cccc(S(=O)(=O)N4CCCC4)c3)cc2)n1 | 1.1 | -17.9 | 1.9 | 69.4* | 0.7 | 11.5
COc1ccc(CNC(=O)Cn2c(=O)[nH]c3c(-c4ccccc4F)c[nH]c3c2=O)cc1 | 18.4 | 86.5* | 1.0 | -47.2 | -12.2 | 22.4
CC(=O)N1CCN(c2oc(-c3cccc(C)c3)nc2S(=O)(=O)c2ccc(C)cc2)CC1 | -11.2 | -6.7 | 0.9 | -8.0 | -3.6 | -2.5
COc1ccc(OC)c(CNC(=O)c2ccc3cn[nH]c3c2)c1 | -3.4 | -1.1 | -2.4 | 0.9 | -4.1 | -0.9
O=C(CN1C(=O)COc2ccc(Cl)cc21)Nc1cccc2ncccc12 | -16.5 | 72.9* | 5.6 | -5.1 | -15.0 | -5.7
Cc1cc(=O)n(CC(=O)Nc2ccc(C)c(C)c2)c(N2CCCC2)n1 | -3.5 | -1.3 | -2.3 | 6.4 | -1.5 | 0.1
CCN1CCC2(CC1)N=C(c1ccc3c(c1)OCO3)CC(c1ccccc1O)N2 (centres undefined) | -1.4 | 33.5* | -2.0 | -11.4 | -2.6 | 0.0
Cc1ccccc1CSCC(=O)Nc1ccc2[nH]c(=O)[nH]c2c1 | 5.8 | -0.2 | 0.3 | 32.3* | 0.4 | 10.2
N#Cc1cccc(CN2CC[C@H]3CO[C@H](CNc4ncccn4)[C@H]3C2)c1 | -6.0 | 3.7 | -1.0 | -1.4 | -0.5 | 0.5
CCOC(=O)c1cc2c(CSc3ccccc3)nn(C)c2s1 | 9.9 | 28.0 | 7.3 | 34.4* | 25.6 | 8.9
CCn1cc2c(n1)c(=O)n(Cc1ccccc1)c(=O)n2CC(=O)Nc1ccc(C(C)C)cc1 | 14.1 | 71.2* | 2.5 | 0.7 | 7.5 | 23.5
CNC(=O)Cc1ccc(NC(=O)/C=C/c2cn(-c3ccccc3)nc2-c2ccc(F)cc2)cc1 | 7.0 | 33.6* | 0.9 | -4.4 | 0.0 | 10.3
CC[C@H](C)[C@H](NC(=O)[C@H]([C@@H](C)CC)N(C)C(C)=O)C(=O)N[C@H](C(=O)N[C@@H](CC(C)C)C(=O)C1(C)CO1)[C@@H](C)O (some centres undefined) | -145.3 | 57.0* | 25.3 | 43.1* | 31.1* | 9.4
O=C(Nc1ccc(-n2cccc2)cc1)c1ccc(F)cc1 | 5.6 | 20.5 | 0.5 | 4.3 | 8.2 | 6.3
Cc1ccc(-c2cc(C(F)F)n3ncc(C(=O)Nc4ccc5c(c4)OCO5)c3n2)cc1 | 0.1 | 47.2* | 0.2 | 10.3 | 10.8 | -0.5
